Test results as given in PubChem BioAssay (NCI).
Compounds without any hit were thinned out: in the full panel of roughly 83,000, 20% have a hit.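 Step 1: grow cells in 96-well plates. Step 2: add test compound at a single concentration. Step 3: incubate 48 h. Step 4: record percent growth.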

Tests used:
Assay in all cases: NCI-60 one-dose screen, 48 h (100 = growth as untreated, 0 = no growth, -100 = all killed)
Conditions in all cases: 10 µM unless noted; active = growth percent below 10; inactive = the rest
[1] = test system: DU-145 prostate
[2] = test system: K-562 leukemia
[3] = test system: MALME-3M melanoma
[4] = test system: MDA-MB-231 breast
[5] = test system: RXF 393 renal
[6] = test system: SF-268 CNS
[7] = test system: SF-295 CNS
[8] = test system: SF-539 CNS
[9] = test system: UACC-257 melanoma
[10] = test system: M14 melanoma

Measured: growth

O=C(N/N=C\c1ccc(Cl)cc1Cl)c1ccncc1
inactive: [1] 111% | [2] 96.7% | [3] 99.1% | [4] 98.9% | [5] 118% | [6] 98.7% | [7] 103% | [8] 105% | [9] 104% | [10] 100%

COC(CCCl)c1ccc(Cl)cc1 (stereo not given)
inactive: [1] 111% | [2] 89% | [3] 98.9% | [4] 119% | [5] 113% | [6] 110% | [7] 112% | [8] 101% | [9] 78% | [10] 101%

ClCc1cccc2c(CCl)cccc12
inactive: [1] 32.6% | [2] 79.2% | [3] 90.6% | [4] 92.3% | [5] 61% | [6] 64.3% | [7] 58.6% | [8] 61.6% | [9] 70% | [10] 25.8%

Nc1ncnc(Nc2ccc(C(F)(F)F)cc2)n1
inactive: [1] 107% | [2] 98.9% | [3] 105% | [4] 102% | [5] 113% | [6] 101% | [7] 101% | [8] 107% | [9] 95.5% | [10] 103%

CCOC(=O)/C(C)=C\c1ccc(OC)c(OC)c1
inactive: [1] 99.5% | [2] 87% | [3] 112% | [4] 102% | [5] 112% | [6] 98.3% | [7] 100% | [8] 101% | [9] 108% | [10] 105%

O=C(CCl)Oc1ccc([N+](=O)[O-])cc1
inactive: [1] 113% | [2] 103% | [3] 116% | [4] 119% | [5] 99.5% | [6] 109% | [7] 97.3% | [8] 109% | [9] 112% | [10] 103%

CCCCCCCCCCCCSC1=C(Cl)C(=O)C(OC)=C(OC)C1=O
inactive: [1] 60.2% | [2] 28.2% | [3] 12.5% | [4] 55.5% | [5] 34.1% | [6] 46.1% | [7] 38.3% | [8] 41.5% | [9] 26.8% | [10] 64.1%

O=C(O)c1c[nH]c2ccccc2c1=O
inactive: [1] 98.6% | [2] 93.1% | [3] 91.9% | [4] 98.1% | [5] 116% | [6] 102% | [7] 104% | [8] 93.9% | [9] 112% | [10] 101%

CC1(C)CC(=O)C=C(N)C1
inactive: [1] 128% | [2] 146% | [3] 155% | [4] 104% | [5] 94.4% | [6] 110% | [7] 98.7% | [8] 127% | [9] 87.2% | [10] 102%

O=C(O)c1ccccc1Cc1ccc2c(c1)CCCC2
inactive: [1] 118% | [2] 106% | [3] 108% | [4] 95% | [5] 105% | [6] 99.5% | [7] 116% | [8] 110% | [9] 100% | [10] 110%

CC(=O)N(CCCCCCN(C(C)=O)C(C)=O)C(C)=O
inactive: [1] 106% [100 µM] | [2] 102% [100 µM] | [3] 107% [100 µM] | [4] 98% [100 µM] | [5] 112% [100 µM] | [6] 104% [100 µM] | [7] 110% [100 µM] | [8] 98.3% [100 µM] | [9] 95.1% [100 µM] | [10] 105% [100 µM]

O=Cc1ccc(O)c(O)c1
inactive: [1] 94.9% | [2] 103% | [3] 108% | [4] 99.7% | [5] 88.3% | [6] 74.1% | [7] 103% | [8] 81.9% | [9] 93.7% | [10] 94.5%

C#CC(O)c1ccccc1 (stereo not given)
inactive: [1] 110% | [2] 99.3% | [3] 99.7% | [4] 101% | [5] 112% | [6] 112% | [7] 110% | [8] 99.7% | [9] 102% | [10] 101%

COc1ccc(C(=O)C(=O)c2ccccc2)cc1
inactive: [1] 113% | [2] 111% | [3] 101% | [4] 101% | [5] 92.9% | [6] 105% | [7] 96.6% | [8] 117% | [9] 111% | [10] 106%

COc1cc(C(=O)NC(=S)NCc2ccncc2)cc(OC)c1OC
inactive: [1] 103% | [2] 86.2% | [3] 104% | [4] 114% | [5] 95.8% | [6] 102% | [7] 96.5% | [8] 95.8% | [9] 103% | [10] 106%

CC1(c2ccccc2)CO1 (stereo not given)
inactive: [1] 111% | [2] 106% | [3] 118% | [4] 108% | [5] 120% | [6] 107% | [7] 110% | [8] 102% | [9] 102% | [10] 108%
